Assay [1] deals with Vero E6 infected with SARS-CoV-2. Briefly: morphology score (similarity to uninfected cells); higher = more like uninfected cells. Conditions: 24 h.
The test system is the same in assay [2]. Briefly: SARS-CoV-2 infection rate relative to infected DMSO; higher = more infection, active = 60 or less. Particulars: 24 h.

Structures are written as SMILES.

In the case of `O=C(O)/C=C\c1c[nH]cn1` [cis-Urocanic acid] (10 µM), the morphology score in assay [1] was determined as 0.143. Also, the SARS-CoV-2 infection rate in assay [2] was 104% (inactive).
`Nc1ccc(S(=O)(=O)c2ccc(N)cc2)cc1` [dapsone] (10 µM): the morphology score in assay [1] is -0.179. Also, the SARS-CoV-2 infection rate in assay [2] was 99.5% (inactive).
Regarding `CCn1cc(C(=O)O)c(=O)c2cnc(N3CCNCC3)nc21` [pipemidic-acid] (10 µM), in assay [1], the morphology score worked out at 0.136. Besides, in assay [2], the SARS-CoV-2 infection rate is 102% (inactive).
As to `COc1ccc2c(c1)C(C(=O)N(Cc1ccc(N(C)C)cc1)c1ccc(C(C)C)cc1)CCC2` (stereo not given) (10 µM), the morphology score in assay [1] was determined as 0.106. Moreover, the SARS-CoV-2 infection rate in assay [2] was 85.5% (inactive).
Turning to `CCOC(=O)Nc1ccc2c(c1)N(C(=O)CN(CC)CC)c1ccccc1CC2` (10 µM), in assay [1], the morphology score came out at 0.0358. In addition, the SARS-CoV-2 infection rate in assay [2] is 101% (inactive).
For `O=C(/C=C/c1ccc(O)c(O)c1)OCCc1ccccc1` [caffeic-acid-phenethyl-ester] (10 µM), the morphology score in assay [1] was -0.0125. Also, in assay [2], the SARS-CoV-2 infection rate is 79% (inactive).
`CCCc1c(OCC(O)COc2ccc3c(=O)cc(C(=O)O)oc3c2CCC)ccc(C(C)=O)c1O` (stereo not given) (10 µM): the morphology score in assay [1] was 0.197. In addition, the SARS-CoV-2 infection rate in assay [2] is 99.5% (inactive).
`CCC(=O)c1ccc(OCC(O)CN2CCN(c3ccccc3)CC2)cc1` (stereo not given) [centpropazine] (10 µM) gave a morphology score in assay [1] of 0.0954. Also, the SARS-CoV-2 infection rate in assay [2] was 93.5% (inactive).
The matching figures for `Nc1cc(F)ccc1NC(=O)/C=C/c1cnn(C/C=C/c2ccccc2)c1` (0.833333 µM): -0.0979 and 109% (inactive).
As to `COc1cc2c(cc1OC)[C@@H](Cc1cc(OC)c(OC)c(OC)c1)[N+](C)(CCCOC(=O)CC/C=C/CCC(=O)OCCC[N+]1(C)CCc3cc(OC)c(OC)cc3[C@H]1Cc1cc(OC)c(OC)c(OC)c1)CC2` (stereo not given in full) [mivacurium] (10 µM), the morphology score in assay [1] was -0.0909. Besides, the SARS-CoV-2 infection rate in assay [2] was 104% (inactive).

These data come from the supplement of paper PMC13380429.
